From PubChem
Wnt bcat act = Wnt/beta-catenin pathway activators, primary screen, cell-based, plate reader, single point. hit rate 1.2% among 300,000. Wnt/beta-catenin reporter cell assay, activator. activation, % at 9.35 µM; in the data active means activation above about 30%, passing the limit was not always enough
N-glyco inh = increase of ERlucT glycosylation luciferase signal, primary screen, N-linked glycosylation inhibitor project, D54 ERlucT cells, luminescence, set 2; D54 ERlucT glycosylation luciferase reporter, 24 h; percent of 100 nM tunicamycin response; reporter increase, % at 12.5 µM; hit rate 0.23% among 360,000; AID 588692, 2011;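 active means mean luciferase reporter signal, scaled so untreated is 0 and the glycosylation-blocking control 100, at or above a set limit in every replicate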;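 further: luciferase carries N-glycosylation sites so blocking glycosylation raises the light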
MITF act = activators of MITF-driven TRPM1 promoter reporter, primary screen, cell-based, SK-MEL-5, luciferase, single point; SK-MEL-5 TRPM1-promoter luciferase, 24 h; % of positive control, neutral wells = 0; activation, % at 12.5 µM; hit rate 0.75% among 300,000;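 active means mean activation of at least 80% with every replicate also reaching 80%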
NSD2 inh = NSD2 histone methyltransferase inhibitors, primary screen, biochemical, AlphaScreen, single concentration, set 2; Histone-lysine N-methyltransferase NSD2 (Homo sapiens), O96028; hit rate 0.54% among 310,000; inhibition, % at 12.5 µM; NSD2 peptide methylation, 120 min; in the data active means inhibition above about 50%
Target sequence (O96028 whole entry, looked up): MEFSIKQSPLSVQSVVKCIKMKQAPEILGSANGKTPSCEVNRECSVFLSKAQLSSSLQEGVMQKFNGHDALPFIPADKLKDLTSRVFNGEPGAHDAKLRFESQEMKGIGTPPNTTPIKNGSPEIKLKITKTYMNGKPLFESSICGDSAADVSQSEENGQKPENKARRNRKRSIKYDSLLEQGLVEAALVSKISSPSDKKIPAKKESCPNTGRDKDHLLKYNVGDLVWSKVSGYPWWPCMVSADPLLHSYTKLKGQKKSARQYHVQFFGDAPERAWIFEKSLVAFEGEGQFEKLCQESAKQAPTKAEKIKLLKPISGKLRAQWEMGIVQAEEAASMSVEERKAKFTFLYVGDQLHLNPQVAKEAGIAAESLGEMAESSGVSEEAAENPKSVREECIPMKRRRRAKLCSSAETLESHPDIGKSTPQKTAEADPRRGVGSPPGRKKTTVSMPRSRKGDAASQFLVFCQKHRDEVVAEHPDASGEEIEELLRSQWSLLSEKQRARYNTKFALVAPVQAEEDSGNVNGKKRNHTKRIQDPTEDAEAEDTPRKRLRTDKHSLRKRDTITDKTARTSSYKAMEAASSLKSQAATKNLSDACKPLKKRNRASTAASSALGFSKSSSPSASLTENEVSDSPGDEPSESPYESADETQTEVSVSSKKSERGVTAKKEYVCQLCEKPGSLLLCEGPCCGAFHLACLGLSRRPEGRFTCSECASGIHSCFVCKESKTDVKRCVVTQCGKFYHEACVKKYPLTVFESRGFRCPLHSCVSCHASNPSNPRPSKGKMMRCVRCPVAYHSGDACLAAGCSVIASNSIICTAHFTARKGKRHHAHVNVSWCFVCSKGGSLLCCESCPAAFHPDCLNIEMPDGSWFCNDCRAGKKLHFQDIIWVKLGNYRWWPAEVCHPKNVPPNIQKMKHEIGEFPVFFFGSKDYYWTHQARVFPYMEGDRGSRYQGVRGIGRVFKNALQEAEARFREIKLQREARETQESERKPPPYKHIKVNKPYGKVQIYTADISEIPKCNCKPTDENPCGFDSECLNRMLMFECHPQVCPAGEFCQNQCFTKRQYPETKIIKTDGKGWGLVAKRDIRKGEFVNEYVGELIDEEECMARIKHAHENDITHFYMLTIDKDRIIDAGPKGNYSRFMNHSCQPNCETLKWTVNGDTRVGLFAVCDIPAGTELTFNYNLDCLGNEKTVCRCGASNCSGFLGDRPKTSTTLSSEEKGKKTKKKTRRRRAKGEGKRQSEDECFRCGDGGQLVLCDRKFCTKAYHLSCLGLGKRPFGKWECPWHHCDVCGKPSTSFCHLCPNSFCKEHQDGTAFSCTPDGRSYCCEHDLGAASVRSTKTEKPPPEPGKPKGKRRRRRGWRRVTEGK
PfHsp90 yeast 2 = growth inhibition of PfHsp90-expressing yeast, primary screen, antimalarial PfHsp90 inhibitor project, S. cerevisiae, BacTiter-Glo luminescence, single point, set 2. BacTiter-Glo ATP, 48 h; yeast lacking PDR1 and PDR3 efflux regulators. inhibition, % at 9.4 µM. hit rate 0.32% among 310,000. AID 504621, 2011;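 active means every replicate shows inhibition above about 80%, whatever the replicate mean, limit read from the data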
TRPM1 prom inh = inhibitors of MITF-dependent TRPM1 promoter reporter, primary screen, cell-based, SK-MEL-5, single point, luciferase; hit rate 0.83% among 330,000; SK-MEL-5 TRPM1 promoter luciferase, 24 h; inhibition, % at 12.5 µM;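 active means mean inhibition across replicates of 60% or more, whatever share of single replicates reaches that level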
Alpha artifact = AlphaScreen signal interference with preloaded methylated product, dose response, artefact control for NSD2 inhibitor project, biochemical, cherry-picked samples. shares compounds with NSD2 inh. AlphaScreen artifact counterscreen, preloaded methylated H4 peptide. AC35, µM (titrated, usually from 10 µM). hit rate 9.4% among 1,500; call rule not given here
Hits are given with their value; i = inactive; ? = inconclusive; nt = no result shown. This is a sample that favours compounds with a hit; in the whole collection about 2.9% have one here.

SMILES	Wnt bcat act	N-glyco inh	MITF act	NSD2 inh	PfHsp90 yeast 2	TRPM1 prom inh	Alpha artifact
COc1cc(/C=C2\SC(N)=NC2=O)cc(Cl)c1O	i	i	i	68	i	i	i
CC(=O)Nc1ccc(SCCC2CCCCN2C)cc1 (stereo unspecified)	i	i	i	88	i	i	i
Cc1ccc(-c2cc(C(=O)NN=Cc3ccc(N(C)C)cc3)[nH]n2)cc1C	nt	nt	nt	i	nt	nt	nt
CON(C)C(=O)C[C@@H]1C[C@H](OC(=O)c2ccc([N+](=O)[O-])cc2)CN1C(=O)OC(C)(C)C	i	i	i	nt	i	i	nt
Cc1ccc(-c2ccc(CN3C(C)C(=O)N(Cc4cn(CC5CCCCC5)nn4)CCS3(=O)=O)cc2)cc1 (stereo unspecified)	i	i	nt	nt	nt	nt	nt
O=C(NCCCN1CCOCC1)/C(=C/c1ccc(-c2cccc([N+](=O)[O-])c2)o1)NC(=O)c1ccccc1	nt	i	nt	i	nt	nt	nt
COc1cccc(C(=O)Nc2ccccc2)c1	nt	i	nt	i	i	i	nt
COc1ccc(C2CC(c3cccs3)=NN2C(=O)c2ccccc2)cc1OC (stereo unspecified)	i	i	i	i	i	i	nt
COC(=O)[C@]12C[C@H](CC(=O)N3CCN(C(=O)C4CC4)CC3)C(=O)N(Cc3ccccc3)C1=C[C@H](C(C)C)O[C@@H]2C1CC1	i	nt	nt	nt	nt	nt	nt
COc1cc(CNC(C)c2ccccc2)cc(Br)c1OCc1ccccc1 (stereo unspecified)	i	i	i	i	i	i	nt
CCN(CC)CCCNc1cc(C)nc2cc(-c3cccs3)nn12	i	i	i	62	i	i	i
COCCCNC(=O)COc1ccc(Cl)c(C)c1	i	i	nt	56	i	i	i
COc1ccccc1NC(=O)c1ccc(NC(=O)C2COc3ccccc3O2)cc1 (stereo unspecified)	i	i	i	76	i	i	i
CC(C)Cn1c(N)c(C(=O)COC(=O)c2ccc([N+](=O)[O-])o2)c(=O)n(C)c1=O	i	i	i	99	i	i	i
CCOC(=O)c1ccc(CC(=O)c2ccc(O)c(O)c2O)o1	i	i	i	91	i	i	i
CC(C)(C)NC(=O)COC(=O)c1ccc2c(c1)C(=O)N(Cc1ccco1)C2=O	i	i	i	75	i	i	i
CC(=O)c1ccc(N2CCN(C(=O)[C@H](C)NC(=O)c3ccccc3Cl)CC2)cc1	i	i	i	65	i	i	i
COC(=O)C1=C(C)N(Cc2ccc(Cl)cc2)C(=S)NC1c1ccc(Br)cc1 (stereo unspecified)	i	nt	nt	i	nt	nt	nt
O=C(CSc1nnc(-c2ccccn2)n1-c1ccccc1)c1ccc(F)cc1	nt	nt	nt	i	nt	nt	nt
COc1cc2c(C(=O)N3CCN(C)CC3)c(C)n(-c3ccccc3)c2cc1Br	i	i	i	i	i	i	nt
Cc1ccccc1NC(=O)CN1CCC(C(=O)c2ccc3c(c2)OCCO3)CC1	i	i	i	56	i	i	i
COc1cnc(-c2ccccc2)nc1Oc1ccc(Cl)cc1C	i	i	i	i	i	i	nt
O=C(NCc1ccc(F)c(F)c1)C1CCC(CNS(=O)(=O)c2cccc3cccnc23)CC1 (stereo unspecified)	nt	nt	nt	i	nt	nt	nt
CCOC(=O)N1CCC(N2C(=O)c3ccccc3C2Nc2ccc3c(C)cc(=O)oc3c2)CC1 (stereo unspecified)	i	i	i	nt	i	i	nt
Cc1ccc(S(=O)(=O)N(C)CC(=O)NCCCn2ccnc2)cc1	i	i	i	115	i	i	i
CCCCCCSc1cc(-c2nc3ccc(C)cn3c2NCc2ccccc2)ccc1OC	i	i	i	nt	i	i	nt
O=C(c1ccc(-c2ccccc2Cl)o1)N1CCC1	i	i	?	i	nt	i	nt
N#Cc1ccc(OCC(=O)NCCCn2ccnc2)cc1	i	i	i	63	i	i	i
Nc1[nH]c(C(=O)c2ccccc2)c(-c2cccc(C(F)(F)F)c2)c1C(=O)NCCc1c[nH]c2ccccc12	i	nt	nt	nt	nt	nt	nt
